Compound activity from PubChem.
Dicer inh: inhibitors of Dicer pre-microRNA processing, primary screen, biochemical, cat-ELCCA, chemiluminescence. Endoribonuclease Dicer (Homo sapiens), Q9UPY3. cat-ELCCA pre-miR-21 Dicer processing; active compounds read high. z-score at 25 µM. 47,000 compounds, 6% hits; in the data active = z-score above about 3, passing the limit was not always enough;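 note: higher signal means more uncleaved substrate so more Dicer inhibition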
Target sequence (Q9UPY3 whole entry, looked up): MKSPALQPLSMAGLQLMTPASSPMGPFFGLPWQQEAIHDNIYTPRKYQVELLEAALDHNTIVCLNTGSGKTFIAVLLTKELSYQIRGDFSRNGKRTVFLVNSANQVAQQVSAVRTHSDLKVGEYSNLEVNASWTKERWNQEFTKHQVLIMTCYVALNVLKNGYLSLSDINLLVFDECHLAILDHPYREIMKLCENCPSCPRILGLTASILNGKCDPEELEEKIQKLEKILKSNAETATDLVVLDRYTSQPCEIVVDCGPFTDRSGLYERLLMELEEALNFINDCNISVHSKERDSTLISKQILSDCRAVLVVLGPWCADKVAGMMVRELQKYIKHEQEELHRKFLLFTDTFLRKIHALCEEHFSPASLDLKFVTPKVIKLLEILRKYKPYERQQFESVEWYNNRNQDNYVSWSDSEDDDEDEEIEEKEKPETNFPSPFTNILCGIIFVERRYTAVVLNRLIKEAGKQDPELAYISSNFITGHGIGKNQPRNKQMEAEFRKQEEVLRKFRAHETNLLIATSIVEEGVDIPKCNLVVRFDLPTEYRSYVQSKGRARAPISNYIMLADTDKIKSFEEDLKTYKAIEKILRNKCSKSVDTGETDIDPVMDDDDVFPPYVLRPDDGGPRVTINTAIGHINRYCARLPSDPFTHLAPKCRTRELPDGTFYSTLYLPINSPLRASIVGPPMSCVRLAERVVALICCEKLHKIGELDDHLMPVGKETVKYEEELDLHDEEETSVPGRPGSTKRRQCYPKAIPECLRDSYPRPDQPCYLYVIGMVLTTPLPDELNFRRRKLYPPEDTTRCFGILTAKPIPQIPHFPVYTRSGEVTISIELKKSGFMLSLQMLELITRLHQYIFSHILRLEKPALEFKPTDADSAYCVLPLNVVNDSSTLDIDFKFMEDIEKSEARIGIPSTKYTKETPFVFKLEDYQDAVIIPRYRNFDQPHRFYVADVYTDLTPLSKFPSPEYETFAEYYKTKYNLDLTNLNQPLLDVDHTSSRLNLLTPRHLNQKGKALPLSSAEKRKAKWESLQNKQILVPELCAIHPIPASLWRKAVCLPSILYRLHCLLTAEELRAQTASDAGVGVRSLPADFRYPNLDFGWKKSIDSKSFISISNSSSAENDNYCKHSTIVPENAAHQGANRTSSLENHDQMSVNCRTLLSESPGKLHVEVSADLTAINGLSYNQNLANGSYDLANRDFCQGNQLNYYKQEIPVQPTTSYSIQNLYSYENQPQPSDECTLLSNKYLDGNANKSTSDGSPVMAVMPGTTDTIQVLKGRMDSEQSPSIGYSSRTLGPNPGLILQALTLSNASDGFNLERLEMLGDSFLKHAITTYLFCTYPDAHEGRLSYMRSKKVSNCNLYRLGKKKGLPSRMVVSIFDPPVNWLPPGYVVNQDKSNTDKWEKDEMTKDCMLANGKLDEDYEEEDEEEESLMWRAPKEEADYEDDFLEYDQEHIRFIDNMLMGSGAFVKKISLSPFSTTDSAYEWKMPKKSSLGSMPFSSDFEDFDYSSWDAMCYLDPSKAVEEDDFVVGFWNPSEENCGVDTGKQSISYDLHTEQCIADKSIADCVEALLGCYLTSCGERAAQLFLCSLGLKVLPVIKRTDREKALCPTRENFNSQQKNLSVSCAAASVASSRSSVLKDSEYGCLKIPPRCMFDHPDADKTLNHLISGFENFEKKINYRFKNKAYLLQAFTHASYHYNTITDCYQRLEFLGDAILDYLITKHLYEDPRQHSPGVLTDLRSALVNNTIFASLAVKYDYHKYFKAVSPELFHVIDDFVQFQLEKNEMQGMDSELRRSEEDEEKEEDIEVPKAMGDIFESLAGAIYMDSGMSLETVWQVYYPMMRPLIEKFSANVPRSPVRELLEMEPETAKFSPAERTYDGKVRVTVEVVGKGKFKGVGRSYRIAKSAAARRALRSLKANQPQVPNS
Each line names hits and unclear results; the compound was inactive in the other large screens. This excerpt belongs to a sample that is enriched for hits.

O=C1Nc2ccccc2/C1=C/c1cc2ccccc2n1S(=O)(=O)c1ccccc1	none
CC(=O)Nc1nc2c(s1)Cc1ccccc1-2	none
O=C(CSc1nnc(-c2ccco2)n1-c1ccccc1Cl)c1cccc([N+](=O)[O-])c1	none
Cc1ccccc1C1CC(=O)Oc2c1c(=O)n(C)c1ccccc21 (stereo not drawn)	none
O=C(NC(=O)N1CCCCC1)c1cc(Br)cc(Br)c1	none
COc1ccccc1C1C(C(=O)OCC(C)C)=C(C)NC2=C1C(=O)CC(c1ccccc1)C2 (stereo not drawn)	Dicer inh 5
Nc1nonc1C(=O)NCCNCc1cccs1	none
O=C(N=S1CCN(c2ncc(C(F)(F)F)cc2Cl)CC1)c1ccccc1	none
CSc1ccccc1NC(=O)c1cnn2c1NC(c1cccs1)CC2C(F)(F)F (stereo not drawn)	none
CCOC(=O)C(NC(=O)c1ccccc1Cl)(Nc1cc(C)ccn1)C(F)(F)F (stereo not drawn)	none
COc1cccc(OC)c1C(=O)Oc1ccc2c(=O)c(Oc3ccccc3Br)coc2c1	none
CCOC(=O)N1CCc2c(sc(N)c2C#N)C1	none
Nc1ncnc2c1ncn2CCN1CCCCC1	none
O=S(=O)(CCN(Cc1cccs1)C(=S)Nc1cccc(F)c1)c1ccc(Cl)cc1	none
Cc1ccc(C(c2ccc(C)o2)c2ccccc2O)o1	Dicer inh 5.3
O=C(NCc1ccco1)C1CC(c2ccc(Cl)cc2)=NO1 (stereo not drawn)	none
CCOC(=O)c1c(N(C)S(C)(=O)=O)sc(C)c1C	Dicer inh 3.6
COc1cc(Oc2nnnn2-c2ccccc2)ccc1CO	none
N#CC(C#N)=NNc1ccccc1Oc1ccc(Cl)cc1Cl	Dicer inh 3.9
O=C(O)/C=C/C(=O)NC1Cc2ccccc2C1	none
Cc1ccc(-n2ncc(-c3nn[nH]n3)c2N)cc1	none
Brc1ccc(-c2cn3cc(Cc4ccccc4)sc3n2)cc1	none
CC(=O)CCCNc1nc(-c2ccc(Cl)cc2)cs1	Dicer inh 6.7
COC(=O)CCC1CC2(CCC1=O)OCCO2 (stereo not drawn)	none
Cc1cccn2cc(-c3ccc(NS(=O)(=O)c4ccc(Br)cc4)cc3)nc12	Dicer inh 7.9
Cc1ccc(C(NC(=O)C(C)C)c2cc(Cl)c3cccnc3c2O)cc1 (stereo not drawn)	none
CC(C)(C)c1ccc(-c2nc(NCc3ccco3)c3ccccc3n2)cc1	none
Cc1ccc(-n2cnc3cc(NCc4ccncc4)ccc32)cc1	none
c1ccc2c(-c3nnc(-c4ccc5nsnc5c4)o3)cccc2c1	none
CCCCOC(=O)C1=C(C)NC2=C(C(=O)CCC2)C1c1ccc(C)cc1 (stereo not drawn)	none
O=C(OCCN1CCCCC1)c1cccs1	Dicer inh 3.7
CC(C)C1Oc2ccc(Cl)cc2C2CC(c3ccccc3O)=NN21 (stereo not drawn)	none
Cc1ccc2oc(-c3cc(Br)ccc3O)c(O)c(=O)c2c1	Dicer inh 5.3
CCCN1C(=O)C(O)(CC(=O)c2ccccn2)c2cc(Br)ccc21 (stereo not drawn)	none
C/C(=N\OC(=O)c1ccc(C(F)(F)F)cc1)c1ccn(S(=O)(=O)c2ccccc2)c1	none
CC1CCN(c2nc3ccccc3nc2SCC(=O)N2CCN(C3CCCC3)CC2)CC1	none
Cc1cc2nc(-c3cccc(Br)c3)cc(C(F)(F)F)n2n1	none
COc1ccc2c(c1)C(C)CC(C)(C)N2C(=O)CSc1ncccn1 (stereo not drawn)	Dicer inh 4.23
COc1ccc(NC(=O)c2ccccc2Sc2ccccc2COC(C)=O)cc1	none
CC(C)(C)NC(=S)N/N=C/c1coc2c(Cl)cc(Cl)cc2c1=O	Dicer inh 4.8
O=C(NC(OCc1ccccc1)(C(F)(F)F)C(F)(F)F)OCc1ccccc1	none
O=C(CSc1nc2ccccc2nc1N1CCCCC1)NC1CCCCC1	none
C=CCOC(=O)Oc1ccc2c(=O)c(Oc3cc(C)ccc3C)coc2c1	none
O=S(=O)(c1ccc(NC(=S)N/N=C/c2ccccc2)cc1)N1CCCCC1	none
CCS(=O)(=O)n1nc(-c2ccco2)nc1SCc1ccccc1	none
CSc1nc(N)nc(-c2ccccc2Cl)c1C#N	none
CC(=O)Nc1ccc2nc(NC(C)=O)sc2c1	Dicer inh 3.2
Cn1c(=O)n(C)c2cc(S(=O)(=O)NC3CCCCC3)ccc21	none
Nc1nc(-c2cccnc2)nn1C(=O)c1ccc(Cl)cc1	none
COc1ccc(NC(=O)N=S2CCN(S(=O)(=O)c3ccc(Cl)cc3)CC2)cc1	none
O=c1c(Cc2ccc([N+](=O)[O-])cc2)c(-c2ccccc2)sc2ccccc12	Dicer inh 3.6
COc1ccc(Nc2cc(-c3ccccc3)nc3ncnn23)c(OC)c1	Dicer inh 3.7
Cc1ccc(OCCSc2nc(C)cc(=O)[nH]2)cc1	Dicer inh 4.88
Cc1c(-c2ccnn2C(=O)Nc2ccccc2)sc2ccccc12	none
CC1CCN(c2nc3ccccc3nc2SCC(=O)NCC2CCCO2)CC1 (stereo not drawn)	none
CC(C)(C)c1ccc(Cn2cnc3ccccc32)cc1	none
COc1ccc(NC(=O)c2ccc([N+](=O)[O-])o2)cc1	none
